Source: PubChem (National Center for Advancing Translational Sciences (NCATS))
A selection: hits, their analogues and other compounds. The true share with any hit is near 7.5%.
NPC1 prom act – qHTS Assay for NPC1 Promoter Activators. Huh7 NPC1 promoter luciferase reporter, 24 h. Potency, µM (highest dose often 9.22 µM), for the others: at the highest dose activation, hits mostly activators. 320,000 tested, 2.4% active. AID 485313, 2010; note: % of control where 0% means no effect; nearly all actives have a fitted effect of over 60% in size
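Stably transfected Huh7 (NPC1 promoter→luciferase), 1500 cells/well in Opti-MEM + 10% FBS, 2 h settle, then compound 24 h at 37 °C. Luminescence after 10 min with Amplite reagent.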
Luc counter – Counterscreen for Luciferase (Kinase-Glo TM) Inhibition | Luciferin 4-monooxygenase (Photuris pensylvanica), Q27757 | Kinase-Glo luciferase, ATP luminescence, 8 min | Potency, µM (top dose mostly 38.3 µM), without a hit: at the highest dose activity change, negative = inhibition, actives largely listed as inhibitors | 200,000 tested, 0.28% active | AID 1379, 2008; note: % is set by controls: 0 for no effect and ±100 for the full control effect; nearly all actives have a fitted effect of over 60% in size
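Substrate mix (final 50 mM imidazole pH 7.2, 50 mM KCl, 7 mM MgCl2, 10 uM ATP, 0.01% Tween 20, 0.05% BSA) plus pin-tool compound, then Kinase-Glo detection mix; 8 min ambient, luminescence read.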
FLuc counter – qHTS profiling assay for firefly luciferase inhibitor/activator using purifed enzyme and Km concentrations of substrates (counterscreen for miR-21 project) | Luciferin 4-monooxygenase (Photinus pyralis), P08659 | purified FLuc, Km substrates, luminescence inhibition | Potency, µM (highest dose often 57.5 µM), for inactives: at the top dose activity change, negative = inhibition, hits mostly inhibitors | 360,000 tested, 6.9% active;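 note: plate controls were vehicle for no effect and reference inhibitor for full effect; nearly all actives have a fitted effect of over 55% in size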
Target sequence (P08659 whole entry, looked up): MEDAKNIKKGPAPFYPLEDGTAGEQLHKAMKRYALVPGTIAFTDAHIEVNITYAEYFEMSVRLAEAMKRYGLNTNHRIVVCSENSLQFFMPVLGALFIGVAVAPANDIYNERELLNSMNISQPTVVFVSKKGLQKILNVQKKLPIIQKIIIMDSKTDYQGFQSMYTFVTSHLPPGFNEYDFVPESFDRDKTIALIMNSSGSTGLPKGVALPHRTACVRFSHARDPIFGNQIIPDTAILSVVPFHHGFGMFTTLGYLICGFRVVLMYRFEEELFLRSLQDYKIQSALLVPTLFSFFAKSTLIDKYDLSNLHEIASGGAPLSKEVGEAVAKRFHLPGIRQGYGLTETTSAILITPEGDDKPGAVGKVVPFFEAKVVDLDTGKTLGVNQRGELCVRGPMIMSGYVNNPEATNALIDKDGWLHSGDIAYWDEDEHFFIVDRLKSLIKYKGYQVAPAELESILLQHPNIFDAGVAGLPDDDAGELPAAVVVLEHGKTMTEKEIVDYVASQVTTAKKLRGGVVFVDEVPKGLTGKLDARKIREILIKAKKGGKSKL
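Purified P. pyralis luciferase, 10 nM final, with Km-level 10 uM D-luciferin and 10 uM ATP in 50 mM Tris acetate pH 7.5, 10 mM Mg acetate, 0.01% Tween-20, 0.05% BSA; 6-point qHTS titration about 60 µM downward; luminescence read.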
SMN2 splice up – qHTS Assay for Enhancers of SMN2 Splice Variant Expression. HEK293 SMN2-luciferase splicing reporter, luminescence, 30-36 h. 210,000 tested, 2.8% active. AID 1458, 2008. Potency, µM (series often up to 46.1 µM), inactives show at the highest dose activity change, positive = activation, actives largely listed as activators; note: % of control where 0% means no effect; nearly all actives have a fitted effect of over 55% in size
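HEK293 cells carry an SMN2 minigene-luciferase reporter in which exon 7 inclusion puts luciferase in frame. Cells were seeded at 2000 cells/well, attached for 10-12 hours, then exposed to compounds for 30-36 hours at 37C before ONE-Glo luminescence.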
Rab9 prom act – qHTS Assay for Rab9 Promoter Activators; Potency, µM (top dose mostly 9.22 µM), without a hit: top-dose activation, negative = inhibition, usual class: activators; 320,000 tested, 2.8% active; Huh7 Rab9 promoter-luciferase reporter, luminescence, 24 h; note: % of control where 0% means no effect; nearly all actives have a fitted effect of over 60% in size
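Cell-based reporter: Huh7 stable for Rab9 promoter-driven luciferase, plated in reduced-serum medium with 10% FBS at 1500 cells/well, compound-treated 24 h at 37 °C, luminescence read after 10 min reagent.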
ELG1 genotox – qHTS screen for small molecules that induce genotoxicity in human embryonic kidney (HEK293T) cells expressing luciferase-tagged ELG1; HEK293T ELG1-luciferase reporter, luminescence, 16 h; Potency, µM (titrated, usually from 46 µM), for the others: at the highest dose activity change, positive = activation, usual class: activators; 330,000 tested, 1.3% active; AID 504466, 2011; note: % of control where 0% means no effect; nearly all actives have a fitted effect of over 60% in size
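Genotoxicity was scored as increased ELG1-luciferase reporter signal, measured by ONE-Glo luminescence (30 min, room temperature). Compound or vehicle exposure of the HEK293T reporter cells lasted 16 hr at 37°C.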
* marks the source's active call; other numbers are inactive results; ? = inconclusive; / = not tested or not shown; [ ] = remark or other dose. Calls come from the whole dose curve; as a rule, active = well fitted curve in the direction sought with a large enough effect; inconclusive = small, poorly fitted or top-dose-only effect, or another doubt; inactive = no such curve, though single readings can be large; an effect the other way counts as inactive or inconclusive. Potency is the fitted concentration of half-maximal effect.

SMILES	NPC1 prom act	Luc counter	FLuc counter	SMN2 splice up	Rab9 prom act	ELG1 genotox
Nc1nc(-c2cccnc2)nc2sc3c(c12)CCCC3	2µM*	-6%	1.1µM*	11µM*	3.2µM*	7.3µM*
Clc1ccc(C2Nc3cccc4cccc(c34)N2)cc1	22%	/	19µM*	/	17%	-8%
Cc1ccccc1C(=O)Nc1cccc(C(=O)OCc2cc(=O)n3nc(C4CC4)sc3n2)c1	/	/	-17%	/	/	/
O=C(N/N=C/c1ccc([N+](=O)[O-])o1)c1cc(-c2ccc(-c3ccccc3)cc2)nc2ccccc12	?	11µM*	0.15µM*	2.5µM*	?	?
COc1cccc(/C=N/Nc2ncc(C)c(=O)[nH]2)c1OC	-3%	/	0%	/	0%	10%
COc1ccc(Sc2cc(C(F)(F)F)nc(-c3ccccn3)n2)cc1	-4%	5%	-1%	-38%	1%	0%
Cc1ccn2c(NC3CCCC3)c(-c3cccs3)nc2c1	16%	-13%	19µM*	9%	?	-3%
O=C(COc1ccccc1F)Nc1ccc(-c2nc3ccccc3s2)cc1	0.89µM*	/	/	/	0.63µM*	/
CC(=O)c1cccc(NC(=O)COC(=O)COc2ccccc2C)c1	-3%	0%	-8%	4%	-3%	0%
Cc1ccc(-c2nnc(N)s2)cc1	25%	-6%	13µM*	?	23%	?
CCOc1ccc(NC(=O)Cn2c(=O)n(-c3cccc(OC)c3)c(=O)c3c4c(sc32)CCCC4)cc1	/	/	3%	2%	/	/
O=C(NCCc1ccc(F)cc1)c1ccc2c(=O)n3c(nc2c1)CCC3	29%	/	?	/	3.5µM*	15%
CCC(=O)/C=C1/Sc2ccccc2N1CC	-1%	-4%	-14%	-5%	-3%	-3%
COc1cccc(-n2c(SCC(=O)c3ccc(Cl)cc3)nc3c([nH]c4ccccc43)c2=O)c1	/	/	-3%	/	/	/
Cc1csc2nc(CNC(=O)c3ccco3)cn12	?	0%	17µM*	20µM*	?	18µM*
COc1ccc(CC(=O)Nc2ccc(-c3cn4ccccc4n3)cc2)cc1OC	21%	-2%	17µM*	-17%	18%	?
C(=N\Nc1ncnc2nc[nH]c12)/c1cccs1	?	-22%	13µM*	35µM*	?	16µM*
Cc1ccc(/C(N)=N/OC(=O)c2ccc(F)cc2)cc1	16%	-4%	4.8µM*	?	15%	10µM*
O=C(CSc1nnc(-c2ccccc2F)o1)NC1CC1	/	/	/	/	/	10%
COc1ccc(Nc2ncnc3sc(-c4ccccc4)cc23)cc1OC	1%	3%	12µM*	-6%	0%	0%
Cc1ccc(NC(=O)c2ccccc2F)nc1	1.1µM*	?	4.8µM*	7.9µM*	0.71µM*	1.8µM*
COc1cccc(/C=N/c2nc3ccccc3[nH]2)c1O	-3%	/	19µM*	/	-1%	11%
O=C(c1cc(C(F)(F)F)cc(C(F)(F)F)c1)N1CCC2(CCCN(Cc3ccccc3)C2)CC1	/	0%	/	-9%	/	/
CN(C)/C=C1\SC(=S)N(c2ccc(F)cc2)C1=O	10%	/	-15%	/	20%	12%
Cc1cc(C(=O)CSc2nnnn2-c2ccccc2)c(C)n1CC1CCCO1 (configuration not stated)	2.5µM*	-3%	2.7µM*	13µM*	1.6µM*	?
SMILES	NPC1 prom act	Luc counter	FLuc counter	SMN2 splice up	Rab9 prom act	ELG1 genotox
Cc1c(NC(=O)c2cccc(NC(=O)COc3ccc(C#N)cc3)c2)c(=O)n(-c2ccccc2)n1C	-3%	/	?	/	-4%	-3%
O=C(NC(=S)NC1CCCC1)c1ccccc1	?	/	17µM*	/	?	?
Cc1ccc(NC(=O)c2ccc(CSc3nnnn3C)cc2)cc1	2µM*	-2%	4.8µM*	8.9µM*	1.6µM*	?
O=C(O)c1nn(CC(=O)N2CCN(S(=O)(=O)c3ccc(Cl)cc3)CC2)c(=O)c2ccccc12	1%	/	-1%	/	-5%	3%
O=C1CCN(Cc2ccc(O)cc2)CCN1CCO	0%	/	3%	/	0%	-1%
CCOC(=O)c1sc2nc3c(SCCC#N)cc(C(=O)c4cc(F)ccc4O)cn3c(=O)c2c1C	0%	2%	-1%	-40%	-8%	-5%
COc1ccc(/C=N/Nc2nc(-c3ccc(C)cc3)c(NC(C)=O)s2)cc1OC	-2%	/	3µM*	/	-3%	?
O=C(Nc1ccc2nc(-c3ccco3)[nH]c2c1)c1cccs1	?	?	2.7µM*	11µM*	3.2µM*	5%
COc1ccccc1NC(=O)CSc1ccc(-c2ccc(-n3cccn3)cc2)nn1	13%	/	1.5µM*	/	13%	0%
COc1ccc(Nc2nc3ccccc3c(=O)[nH]2)cc1	-5%	/	-19%	/	4%	5%
COc1ccc(NC2=CC(=O)N(C)C2=O)cc1	?	1%	?	11µM*	?	?
COc1ccc(-c2cn3cc(C)ccc3n2)cc1F	0.35µM*	-20%	0.24µM*	0.56µM*	0.35µM*	?
Nc1ccccc1S(=O)(=O)C(F)F	-4%	/	-2%	/	-2%	1%
O=C(NC(=S)Nc1cccc([N+](=O)[O-])c1)c1ccco1	16%	-2%	2%	28%	28%	6%
CN(C)c1ccc(/C=C/c2cccc[n+]2[O-])cc1	?	/	19µM*	/	2.5µM*	?
CC(=S)/C=C1\Sc2ccccc2N1C	-2%	-1%	-15%	-21%	-7%	-1%
NS(=O)(=O)c1ccc(CCNC(=O)c2ccc3ccccc3n2)cc1	12%	-2%	?	12%	1%	?
CCn1c(/C=C/c2ccccc2)nc2ccccc2c1=O	-1%	2%	-17%	/	0%	-7%
CC[C@H](C)[C@H](NC(N)=O)C(=O)Nc1ccccc1F	-1%	-1%	2%	9%	-3%	1%
O=C(CSCC(=O)Nc1nc(-c2ccc3c(c2)OCO3)cs1)Nc1nccs1	25%	/	?	/	25%	0%
Cc1ccsc1C(=O)Nc1ccccc1N1CCOCC1	6%	-6%	19µM*	6%	-6%	-2%
Cc1ccc(CSc2nc3ccncc3n2Cc2nc(-c3ccccc3C)oc2C)cc1	/	/	4.8µM*	?	/	/
